The target of assay [1] is T1, Serine/threonine-protein kinase 3 (Homo sapiens) (UniProt Q13188).
T1 sequence (whole entry): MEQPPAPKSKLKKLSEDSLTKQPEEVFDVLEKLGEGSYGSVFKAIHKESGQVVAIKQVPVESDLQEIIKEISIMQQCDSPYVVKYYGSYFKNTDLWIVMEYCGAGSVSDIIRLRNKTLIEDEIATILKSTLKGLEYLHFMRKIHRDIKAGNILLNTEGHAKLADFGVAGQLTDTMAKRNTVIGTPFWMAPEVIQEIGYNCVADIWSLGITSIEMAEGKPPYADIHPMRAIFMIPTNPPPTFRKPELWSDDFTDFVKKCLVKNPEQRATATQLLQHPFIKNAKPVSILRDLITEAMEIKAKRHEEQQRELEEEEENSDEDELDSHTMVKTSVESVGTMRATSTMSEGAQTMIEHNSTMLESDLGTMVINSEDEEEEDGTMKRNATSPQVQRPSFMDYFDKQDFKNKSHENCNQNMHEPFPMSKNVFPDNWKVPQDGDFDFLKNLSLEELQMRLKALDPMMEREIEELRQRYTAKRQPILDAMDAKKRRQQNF
The following applies: at 10 µM.

For assay [2], the target named is Serine/threonine-protein kinase 24 (Homo sapiens) (UniProt Q9Y6E0). Particulars: at 1 µM.
Sequence of Serine/threonine-protein kinase 24 (Homo sapiens) (Q9Y6E0 whole entry, looked up): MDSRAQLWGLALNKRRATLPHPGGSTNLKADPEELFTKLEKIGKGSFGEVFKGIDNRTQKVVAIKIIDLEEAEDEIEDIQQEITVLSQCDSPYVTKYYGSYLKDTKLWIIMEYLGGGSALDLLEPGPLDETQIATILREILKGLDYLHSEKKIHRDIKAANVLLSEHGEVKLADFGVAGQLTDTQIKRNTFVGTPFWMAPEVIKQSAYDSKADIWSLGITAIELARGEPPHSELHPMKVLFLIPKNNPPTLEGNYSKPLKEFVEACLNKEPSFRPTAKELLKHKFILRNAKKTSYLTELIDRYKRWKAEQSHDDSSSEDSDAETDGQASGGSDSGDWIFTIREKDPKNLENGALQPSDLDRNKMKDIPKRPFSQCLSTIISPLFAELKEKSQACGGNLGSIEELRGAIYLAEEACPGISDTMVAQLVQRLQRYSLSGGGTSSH
Assay [3] has the same target. The following applies: at 10 µM.
Assay [4] addresses T2, Tyrosine-protein kinase Mer (Homo sapiens) (UniProt Q12866).
T2 sequence (whole entry): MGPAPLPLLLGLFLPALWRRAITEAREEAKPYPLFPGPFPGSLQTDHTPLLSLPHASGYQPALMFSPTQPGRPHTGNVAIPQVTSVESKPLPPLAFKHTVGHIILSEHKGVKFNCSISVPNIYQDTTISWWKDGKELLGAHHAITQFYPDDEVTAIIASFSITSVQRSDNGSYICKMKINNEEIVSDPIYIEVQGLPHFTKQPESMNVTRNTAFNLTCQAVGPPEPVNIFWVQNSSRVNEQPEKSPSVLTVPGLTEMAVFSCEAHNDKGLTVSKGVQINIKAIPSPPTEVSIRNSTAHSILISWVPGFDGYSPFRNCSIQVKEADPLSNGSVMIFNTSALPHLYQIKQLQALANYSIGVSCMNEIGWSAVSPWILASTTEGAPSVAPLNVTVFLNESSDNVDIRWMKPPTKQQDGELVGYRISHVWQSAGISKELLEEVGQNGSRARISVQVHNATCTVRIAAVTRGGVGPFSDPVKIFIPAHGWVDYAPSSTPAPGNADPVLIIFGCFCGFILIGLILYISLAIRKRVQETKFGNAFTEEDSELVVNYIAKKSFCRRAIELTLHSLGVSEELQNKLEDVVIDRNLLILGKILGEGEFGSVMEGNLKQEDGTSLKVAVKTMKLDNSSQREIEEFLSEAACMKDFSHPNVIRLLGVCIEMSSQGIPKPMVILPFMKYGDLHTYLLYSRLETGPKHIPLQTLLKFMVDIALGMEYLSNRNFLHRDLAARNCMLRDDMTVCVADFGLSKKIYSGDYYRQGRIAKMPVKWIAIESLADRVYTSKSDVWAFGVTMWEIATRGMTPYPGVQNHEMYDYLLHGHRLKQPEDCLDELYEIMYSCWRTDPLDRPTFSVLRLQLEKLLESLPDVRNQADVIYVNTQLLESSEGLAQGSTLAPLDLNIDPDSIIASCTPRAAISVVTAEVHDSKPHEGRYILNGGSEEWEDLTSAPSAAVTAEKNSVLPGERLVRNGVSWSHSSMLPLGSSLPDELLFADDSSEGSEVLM
The following applies: at 1 µM.

The target of assay [5] is T2, Tyrosine-protein kinase Mer (Homo sapiens). The following applies: at 10 µM.
Assay [6] concerns the target T1, Serine/threonine-protein kinase 3 (Homo sapiens). Particulars: at 1 µM.
The target of assay [7] is MAP kinase-interacting serine/threonine-protein kinase 2 (Homo sapiens) (UniProt Q9HBH9). The following applies: at 1 µM.
Sequence of MAP kinase-interacting serine/threonine-protein kinase 2 (Homo sapiens) (Q9HBH9 whole entry, looked up): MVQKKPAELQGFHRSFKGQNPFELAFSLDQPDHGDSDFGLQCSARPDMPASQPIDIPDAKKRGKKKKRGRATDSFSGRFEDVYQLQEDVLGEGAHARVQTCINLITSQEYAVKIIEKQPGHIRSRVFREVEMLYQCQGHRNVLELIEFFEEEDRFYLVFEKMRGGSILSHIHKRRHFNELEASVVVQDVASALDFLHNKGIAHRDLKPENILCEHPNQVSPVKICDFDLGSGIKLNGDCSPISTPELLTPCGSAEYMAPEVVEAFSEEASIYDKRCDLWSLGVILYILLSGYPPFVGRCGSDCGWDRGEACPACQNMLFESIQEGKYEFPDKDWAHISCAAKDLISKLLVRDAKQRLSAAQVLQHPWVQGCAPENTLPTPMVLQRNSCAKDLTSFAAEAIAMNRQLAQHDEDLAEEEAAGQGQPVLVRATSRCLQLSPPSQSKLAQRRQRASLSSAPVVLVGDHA
The target is the same in assay [8]. Particulars: at 10 µM.
The target in assay [9] is Hepatocyte growth factor receptor (Homo sapiens) (UniProt P08581). The following applies: at 1 µM.
Sequence of Hepatocyte growth factor receptor (Homo sapiens) (P08581 whole entry): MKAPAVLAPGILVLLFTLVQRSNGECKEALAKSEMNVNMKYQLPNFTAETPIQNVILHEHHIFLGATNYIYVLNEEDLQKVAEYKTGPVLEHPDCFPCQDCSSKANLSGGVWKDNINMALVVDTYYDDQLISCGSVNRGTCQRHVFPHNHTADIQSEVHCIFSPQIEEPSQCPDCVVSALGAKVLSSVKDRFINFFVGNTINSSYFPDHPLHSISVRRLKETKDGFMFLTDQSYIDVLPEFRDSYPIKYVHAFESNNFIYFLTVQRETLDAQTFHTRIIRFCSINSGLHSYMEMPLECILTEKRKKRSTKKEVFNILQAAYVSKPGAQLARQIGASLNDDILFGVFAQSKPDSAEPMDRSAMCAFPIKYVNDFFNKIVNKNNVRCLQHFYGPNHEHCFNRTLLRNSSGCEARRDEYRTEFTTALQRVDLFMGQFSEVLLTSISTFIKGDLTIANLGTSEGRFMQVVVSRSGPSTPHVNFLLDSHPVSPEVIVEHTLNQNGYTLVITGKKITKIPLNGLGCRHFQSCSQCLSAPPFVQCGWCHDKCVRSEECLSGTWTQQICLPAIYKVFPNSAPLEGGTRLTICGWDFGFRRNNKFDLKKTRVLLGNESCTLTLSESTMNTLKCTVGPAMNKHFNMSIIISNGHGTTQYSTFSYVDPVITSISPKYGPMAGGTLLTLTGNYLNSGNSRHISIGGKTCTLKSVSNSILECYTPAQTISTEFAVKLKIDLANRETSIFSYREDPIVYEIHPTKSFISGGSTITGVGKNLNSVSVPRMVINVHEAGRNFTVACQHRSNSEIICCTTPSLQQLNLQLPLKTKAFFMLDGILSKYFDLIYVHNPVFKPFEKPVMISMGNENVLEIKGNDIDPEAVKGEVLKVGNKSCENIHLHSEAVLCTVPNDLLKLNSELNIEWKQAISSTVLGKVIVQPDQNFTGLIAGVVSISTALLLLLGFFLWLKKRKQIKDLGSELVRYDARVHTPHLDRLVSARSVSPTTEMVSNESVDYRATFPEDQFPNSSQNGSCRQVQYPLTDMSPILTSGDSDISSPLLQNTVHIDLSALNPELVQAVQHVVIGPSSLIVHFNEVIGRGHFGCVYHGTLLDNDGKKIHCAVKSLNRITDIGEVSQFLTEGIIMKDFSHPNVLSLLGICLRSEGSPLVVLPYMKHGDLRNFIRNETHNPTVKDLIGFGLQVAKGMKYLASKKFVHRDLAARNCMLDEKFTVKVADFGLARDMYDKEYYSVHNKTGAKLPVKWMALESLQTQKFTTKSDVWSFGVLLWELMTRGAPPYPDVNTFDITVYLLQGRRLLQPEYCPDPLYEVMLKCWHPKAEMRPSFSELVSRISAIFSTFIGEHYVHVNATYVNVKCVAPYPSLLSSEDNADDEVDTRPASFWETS
For assay [10] the target is unchanged. The following applies: at 10 µM.

What is called residual activity is the signal under treatment as a percentage of the control signal. On to `Cc1cccc(-c2[nH]c(C(C)(C)C)nc2-c2ccc3c(c2)OCO3)n1`, for which the residual activity in assay [1] was found to be 94%; in [2] it was 79%; in assay [3], 72%; in [4], 107%; in assay [5] it was 97%.

With `COc1cc2ncnc(Nc3ccc(Oc4ccccc4)cc3)c2cc1OC`, the residual activity in assay [6] came to 96%; in assay [1], 80%; in [2], 111%; in assay [3], 124%; in [4] it was 53%; in assay [5], 38%. The residual activity in [7] turned out to be 52%; in assay [8] it was 16%.

On to `Cn1cnc2cc3c(Nc4cccc(Br)c4)ncnc3cc21`, for which the residual activity was found to be 98% in assay [6]; 92% in assay [1]; 78% in assay [2]; 80% in [3]; 79% in [4]; 58% in [5]. Moreover, the residual activity was found to be 85% in [9], 68% in [10], 26% in assay [7] and 13% in [8].

With `CCN(CC)C(=O)c1ccc(Nc2nc(OCC3CCCCC3)c3nc[nH]c3n2)cc1`, the residual activity in assay [6] was found to be 66%; in assay [1] it was 7%; in assay [2], 63%; in assay [3] it was 16%; in [4], 15%; in assay [5], 0%. The residual activity in assay [9] came to 45%; in [10], 9%; in assay [8], 44%.

Turning to `N#CCCc1ccc2c(c1)-c1[nH]c3ccc([N+](=O)[O-])cc3c1CC(=O)N2`, the residual activity is 27% in [6]; 7% in assay [1]; 37% in assay [2]; 12% in [3]; 72% in [7]; 42% in assay [8].

For `CCN(CC)CCCCN1c2ccccc2Oc2ccc(Cl)cc21`, the residual activity was 118% in assay [6]; 112% in assay [1]; 85% in [2]; 99% in [3]; 110% in assay [4]; 62% in assay [5]. The residual activity came out at 128% in [9], 108% in [10], 107% in assay [7] and 84% in assay [8].

Turning to `O=c1c2ccccc2[nH]c(=S)n1CCN1CCC(=C(c2ccc(F)cc2)c2ccc(F)cc2)CC1`, the residual activity in assay [6] worked out at 120%; in [1] it was 93%; in [2], 71%; in assay [3], 69%; in assay [4], 106%; in [5] it was 88%. Further, the residual activity in assay [9] stood at 136%; in [10], 89%; in assay [7] it was 112%; in assay [8], 103%.

Take `CC#CC(=O)Nc1cc2c(Nc3ccc(F)c(Cl)c3)ncnc2cn1`: the residual activity in assay [6] worked out at 103%; in [1], 94%; in assay [2] it was 71%; in assay [3] it was 75%; in assay [4] it was 107%; in [5] it was 94%. Also, the residual activity stood at 111% in assay [9], 84% in assay [10], 101% in assay [7] and 90% in [8].

For the molecule `Nc1ccc2ncnc(NCCc3ccc(Oc4ccccc4)cc3)c2c1`, the residual activity in assay [6] is 100%; in assay [1] it was 72%; in assay [2], 99%; in [3], 72%; in assay [4], 95%; in [5], 62%. For the same molecule, the residual activity in assay [9] is 124%; in assay [10], 80%; in assay [7], 105%; in [8], 74%.

As for `CC(=O)c1ccc(N2CCOCC2)cc1O`, the residual activity in assay [2] came out at 70%; in assay [3], 71%; in assay [7] it was 105%; in assay [8] it was 96%.

`Cc1cncc2cccc(S(=O)(=O)N3CCCN(C(=O)CN)C[C@H]3C)c12`: the residual activity in assay [2] is 61%; in [3] it was 71%; in assay [4] it was 79%; in assay [5], 21%; in assay [9], 84%; in assay [10], 123%. In addition, the residual activity in assay [8] stood at 72%.

For the molecule `Cc1ccc(NC2=CC(=O)c3sc(C)nc3C2=O)cc1`, the residual activity came out at 109% in assay [6]; 100% in assay [1]; 78% in assay [2]; 83% in [3]; 98% in assay [4]; 110% in assay [5]. Moreover, the residual activity in assay [9] stood at 91%; in [10] it was 118%; in assay [7], 98%; in assay [8], 110%.

Turning to `Cn1cc(/C=C2\C(=O)Nc3ccc(S(N)(=O)=O)cc32)c2ccccc21`, the residual activity in assay [6] came to 27%; in assay [1], 6%; in assay [2], 69%; in assay [3] it was 63%; in [4], 22%; in assay [5], 16%. Further, the residual activity in [9] amounted to 84%; in assay [7] it was 80%; in assay [8], 72%.

Turning to `O=C1Nc2ccc(Br)cc2/C1=C\c1cc2c([nH]1)CCCC2`, the residual activity in assay [6] worked out at 46%; in assay [1], 61%; in assay [3], 77%; in assay [4] it was 68%; in assay [5] it was 45%; in [9], 104%. For the same molecule, the residual activity was determined as 144% in assay [10], 108% in assay [7] and 102% in assay [8].

On to `Nc1cccc(-c2cc3c(Oc4cccc(O)c4)ncnc3[nH]2)c1`, for which the residual activity in assay [6] stood at 99%; in [1], 69%; in assay [2], 65%; in assay [3], 23%; in assay [4], 81%; in assay [5], 35%. In addition, the residual activity in [9] is 63%; in [10], 22%; in assay [7] it was 68%; in assay [8], 20%.

In the case of `c1ccc(-c2n[nH]c3c2oc2ccccc23)cc1`, the residual activity in [2] amounted to 66%; in assay [3], 67%; in assay [4] it was 95%; in assay [5], 70%; in assay [9], 87%; in [10], 70%. Moreover, the residual activity in [7] was 80%; in [8], 24%.

As for `COc1cc2ncc(-c3ccccc3)nc2cc1OC`, the residual activity in assay [1] was 100%; in assay [2] it was 65%; in assay [3], 71%; in assay [5] it was 62%; in assay [9], 92%; in assay [10], 68%.

For `Cc1cc(Nc2nc(-c3ccccc3)nc3ccccc23)n[nH]1`, the residual activity in assay [6] worked out at 55%; in assay [1], 11%; in assay [2], 59%; in [3] it was 10%; in assay [4], 19%; in assay [5], 1%. The residual activity in [9] stood at 94%; in [10], 65%; in [8], 61%.

Consider `Oc1ccc(Nc2nc(-c3ccc(Cl)cc3)cs2)cc1`, for which the residual activity stood at 101% in assay [6]; 76% in [1]; 94% in [2]; 102% in [3]; 100% in assay [4]; 90% in assay [5]. The residual activity in assay [9] stood at 138%; in assay [10] it was 110%; in assay [7], 96%; in assay [8], 80%.

These data come from ChEMBL document CHEMBL2218924, “A broad activity screen in support of a chemogenomic map for kinase signalling research and drug discovery” (Biochem J, 2013).
